Test results: PubChem BioAssay AID1578 (Sanford-Burnham Center for Chemical Genomics, 2009)
The campaign covered roughly 290,000 compounds. About 3,000 (1%) were called active. No stated cut-off is given here; in the data, active means inhibition mostly above about 36% (no sharp cut-off); inactive means mostly below about 34%. The entries come from a sample that favours actives as a whole.

Test: NOD1 signaling inhibitors, primary screen, cell-based, luminescence, uHTS (AID 1578);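 further: HEK-293T reporter cells stimulated with the NOD1 agonist gamma-tri-DAP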
Settings: NOD1-driven NF-kB luciferase reporter cells, at 4 µM, stronger effect = higher value

Row | SMILES | inhibition
1 | N/C(=N\OCc1ccc([N+](=O)[O-])cc1)c1ccccn1 | 88.4% (active)
2 | O=C(/C=C/c1cccc([N+](=O)[O-])c1)Nc1ccccc1N1CCOCC1 | -27.5% (inactive)
3 | Cc1ccc(C(=O)c2coc3cc([N+](=O)[O-])c(O)c([N+](=O)[O-])c23)cc1 | 21.2% (inactive)
4 | Nc1ccccc1Nc1cc(-c2ccccc2)[nH]n1 | 48.4% (active)
5 | Cc1nc(SCC(=O)NCc2ccco2)c2oc3ccccc3c2n1 | -2.6% (inactive)
6 | CC(C)NC(=O)CN1C(=O)C(=O)c2ccccc21 | 15.8% (inactive)
7 | C=CCOn1c(=O)c(-c2ccc(F)cc2)[n+]([O-])c2ccccc21 | 3.1% (inactive)
8 | N#C/C(=C\c1ccc(OCc2ccccc2)cc1)C(=O)Nc1nc2c(s1)CCN(Cc1ccccc1)C2 | -24.8% (inactive)
9 | O=c1cc(-c2ccc3c(c2)OCO3)oc2ccccc12 | -38.2% (inactive)
10 | C(=N\Nc1nc2ccccc2[nH]1)/c1c[nH]c2ccccc12 | 34.5% (inactive)
11 | CCOC(=O)c1ccc(N2C(=O)C=CC2=O)cc1 | 80.8% (active)
12 | CCOC(=O)C1CCCN(Cc2cn[nH]c2-c2ccc(F)cc2F)C1 (stereo not given) | -31.8% (inactive)
13 | Cc1cc(C)c2c(C)nn(-c3ccccc3)c2n1 | -3.5% (inactive)
14 | CCOC(=O)C1CCN(C(=O)CCc2c(C)nc3ncnn3c2C)CC1 | 2.5% (inactive)
15 | CCC(O)C1CCN(C(=O)c2cc(COc3ccc4ncccc4c3)on2)CC1 (stereo not given) | 52.9% (inactive)
16 | Cc1cccc(OCC(=O)Nc2nc3ccc([N+](=O)[O-])cc3s2)c1 | 55.9% (inactive)
17 | COc1nc(OC)nc(N2CCC(C(=O)NCC3CCCCC3)CC2)n1 | -10.9% (inactive)
18 | COc1ccccc1/C=C/C(C)=O | -47.2% (inactive)
19 | COc1cc(Br)cc(/C=C/c2ccc3cccc(O)c3n2)c1OC | 23% (inactive)
20 | Cc1ccc(NC(=O)c2cc3ccccc3o2)cc1S(=O)(=O)N(C)C | -60.5% (inactive)

Row | SMILES | inhibition
21 | Cc1nc2cc(NC(=O)Nc3cccc4ccccc34)ccc2n1C | -27.6% (inactive)
22 | CC(/C=C/c1ccccc1)=N\NC(=O)c1ccc(Br)cc1 | 43.7% (inactive)
23 | COc1cc(C2NC(=O)NC(C)=C2C(C)=O)cc(OC)c1OC (stereo not given) | 54.9% (active)
24 | COc1cccc(-c2nc(-c3ccccn3)no2)c1 | 65% (active)
25 | Cc1ccc(S(=O)(=O)Nc2nc3ccccc3nc2NCC2CCCO2)c(C)c1 (stereo not given) | -1.8% (inactive)
26 | COc1ccc(C(=O)C(CN2CCOCC2)c2ccccc2)cc1 (stereo not given) | 38% (inactive)
27 | COc1ccc(OC)c(NC(=O)c2cc(-c3cc(Cl)ccc3O)n[nH]2)c1 | 61.4% (active)
28 | CC(C)Oc1cccc(NC(=O)c2cnccc2C(F)(F)F)c1 | -4.2% (inactive)
29 | COC(=O)c1cccc(Cn2cc([N+](=O)[O-])cn2)c1 | -7.1% (inactive)
30 | NC(=O)c1c(NC(=O)c2ccccc2Cl)sc2c1CCC2 | -50% (inactive)
31 | CCSc1nnc(NC(=O)c2cc(C)on2)s1 | -22.4% (inactive)
32 | CCc1ccccc1NC(=O)Nc1cccn(Cc2ccccc2F)c1=O | -23.3% (inactive)
33 | CN1CCN(S(=O)(=O)c2ccc(Sc3nnnn3-c3ccccc3)c([N+](=O)[O-])c2)CC1 | 93.5% (active)
34 | Nc1nnc(SCc2nnc(-c3ccccc3)o2)s1 | -21% (inactive)
35 | Cc1c(C(=O)Nc2ccccc2)sc2nc(-c3ccccc3)cn12 | -15.4% (inactive)
36 | O=C(NCc1ccccc1)C1COc2ccccc2O1 (stereo not given) | -48.6% (inactive)
37 | CC1=NN(Cc2ccccc2)C(=O)C1C(c1ccncc1)C(C#N)C#N (stereo not given) | 5.2% (inactive)
38 | CC1/C(=N/O)CC(c2ccco2)NC1c1ccco1 (stereo not given) | -0.7% (inactive)
39 | Fc1ccccc1COc1ccc(Br)cc1CNCc1cccnc1 | -5% (inactive)
40 | CC(=O)Nc1ccc(NC(=O)CSc2nc3nc(-c4cccs4)cc(C(F)(F)F)c3c(=O)[nH]2)cc1 | -6.3% (inactive)

Row | SMILES | inhibition
41 | CCCCCNC(=O)C(=O)C1C(=O)Nc2ccccc21 (stereo not given) | 0.6% (inactive)
42 | Cc1ccc(NC2=Nc3ccccc3N3C2=Nc2c(c(C)nn2-c2ccccc2)C3c2ccc(O)c(O)c2)cc1 (stereo not given) | 2.5% (inactive)
43 | Nc1ncc(-c2ccccc2)c(-c2ccc(OCc3ccccc3)cc2O)n1 | 2.3% (inactive)
44 | COCCNC(=S)N1CCOCC1 | -13.4% (inactive)
45 | CCOC(=O)c1c(N)sc2c(OCC)c(Br)ccc12 | -11.3% (inactive)
46 | CCOC(=O)C1CCN(CC(O)COCc2ccccc2)CC1 (stereo not given) | 34.7% (active)
47 | CC(=O)c1ccc(N2CCN(C(=O)C(=O)c3cn(CC(=O)N4CCCCCC4)c4ccccc34)CC2)cc1 | -25.9% (inactive)
48 | CC1(C)CC(=O)c2sc(NS(=O)(=O)c3ccccc3)nc2C1 | -13.7% (inactive)
49 | COC(=O)c1ccc(Cl)c(NC(=O)c2ccc(-c3ccccc3)cc2)c1 | 6% (inactive)
50 | Cc1ccc2c(c1)N(CC(=O)NC1CCCC1)C(=O)CO2 | -27.1% (inactive)
51 | Cc1cccc(NC(=S)NNC(=S)NC2CCCCC2)c1C | -15.3% (inactive)
52 | Oc1[nH]c2c(Cl)cc(Cl)cc2c1N=NC(=S)NCC1CCCO1 (stereo not given) | 104% (active)
53 | CC(=O)C(C)n1c(CN2CCN(C(=O)c3ccco3)CC2)nc2c1c(=O)n(C)c(=O)n2C (stereo not given) | -0.4% (inactive)
54 | O=S(=O)(c1ccc(Cl)cc1)n1cnc2ccccc21 | -31.4% (inactive)
55 | CC1(C)CC(=O)C(C(c2ccccc2F)C2C(=O)CC(C)(C)CC2=O)C(=O)C1 | 0.7% (inactive)
56 | C/C(=N\Nc1ccc(S(=O)(=O)Nc2ccccc2)cc1[N+](=O)[O-])c1ccncc1 | 34.7% (inactive)
57 | COc1ccc(Br)cc1C(=O)NC(=S)Nc1ccc2[nH]c(=O)[nH]c2c1 | -35.1% (inactive)
58 | CC1=NN(c2ccccc2)C(=O)C1=C(C)C | -15.5% (inactive)
59 | O=C(NCc1cccs1)c1cnc2ccccn2c1=O | -8.1% (inactive)
60 | COc1ccc2c(c1)sc1nc(-c3ccccc3)cn12 | 34.4% (active)
